High-throughput results deposited in PubChem BioAssay by National Center for Advancing Translational Sciences (NCATS).
Shown are actives, neighbours in structure and some others; about 7.9% of the full set was active somewhere.
HT1080NT lethal: kills 2HG-producing HT-1080-NT fibrosarcoma cells; HT-1080-NT fibrosarcoma viability, CellTiter-Glo ATP luminescence, 48 h; Potency, µM (doses to about 46.1 µM), without a hit: top-dose activity, negative = less viability, hits mostly cytotoxic; 360,000 tested, 1.6% active; AID 686970;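 also: NT is the 2HG producing partner of a matched IDH1 knockdown line; 0% = DMSO-treated cells and -100% = media-only wells without cells; nearly all actives have a fitted effect of over 55% in size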
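Fibrosarcoma NT cells, 750 per well in 5% FBS RPMI, were exposed to compound for 48 hours. Viability: CellTiter-Glo luminescence.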
HT1080 IDH1KD tx: toxicity to HT-1080 IDH1 knockdown cells (counter line); Potency, µM (doses to about 46.1 µM), for the others: top-dose activity, negative = toxicity, most hits filed as cytotoxic; 360,000 tested, 2% active; HT-1080 IDH1 knockdown viability, ATP luminescence, 48 h; AID 686971;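 also: 0% = DMSO wells and -100% = cell-free medium wells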
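CellTiter-Glo luminescence after 48 h compound exposure at 37 degrees C of IDH1-knockdown HT-1080 cells in 5% FBS RPMI. %Activity scaled between DMSO wells and cell-free media wells, with curves fitted and assigned curve classes.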
SW480 rerep: DNA re-replication induction in SW480 cells | 340,000 tested, 1.8% active | SW480 DNA re-replication, Hoechst DNA content imaging, 48 h | AID 624297 | Potency, µM (series often up to 46.1 µM), for inactives: top-dose re-replication activation, usual class: activators; also: % of control where 0% means no effect; nearly all actives have a fitted effect of over 55% in size
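Compounds, transferred as 23 nL by pin tool, were incubated with cells for 48 hr; DNA content per nucleus was then quantified by Hoechst staining and fluorescence plate imaging.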
MCF10A rerep: inducers of DNA re-replication in MCF 10A breast cells; Potency, µM (top dose mostly 46.1 µM), inactives show at the top dose activity, positive = re-replication, most hits filed as activators; MCF 10A DNA re-replication, Hoechst nuclear intensity, 48 h; 350,000 tested, 2.9% active; also: % of control where 0% means no effect; nearly all actives have a fitted effect of over 50% in size
KB-V1 MDR tox: kills drug-selected multidrug resistant KB-V1 cells. KB-V1 MDR cells viability, CellTiter-Glo, 72 h. Potency, µM (top dose mostly 46.1 µM), hits mostly cytotoxic. 400,000 tested, 3.4% active; also: % is scaled to controls: 0 for no effect and ±100 for the full control effect; nearly all actives have a fitted effect of over 60% in size
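Potencies derive from concentration-effect curves fitted to normalized luminescence (CellTiter-Glo) of KB-V1 cells treated for 72 h at 37 degrees C in phenol-red-free DMEM containing 10% FBS.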
KB-3-1 tox: KB-3-1 parental cell cytotoxicity; KB-3-1 viability, CellTiter-Glo ATP luminescence, 72 h; Potency, µM (top dose mostly 46.1 µM), actives largely listed as cytotoxic; 400,000 tested, 1.4% active; AID 1347075; also: % is scaled to controls: 0 for no effect and ±100 for the full control effect; nearly all actives have a fitted effect of over 60% in size
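Viability of parental KB-3-1 cells, measured by CellTiter-Glo luminescence, followed a 72 h incubation at 37 °C with pinned compounds in phenol-red-free DMEM containing 10% FBS.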
An asterisk follows results filed as active. Calls follow the shape of the dose curve; as a rule, active = well fitted curve in the direction sought with a large enough effect; inconclusive = small, poorly fitted or top-dose-only effect, or another doubt; inactive = no such curve, though single readings can be large; an effect the other way counts as inactive or inconclusive. Potency is read from the fitted curve at half-maximal effect.

For CCOc1ccc(C(=O)Nc2cc(-c3nc4ccccc4[nH]3)ccc2Cl)cc1[N+](=O)[O-] the results were HT1080NT lethal inconclusive, HT1080 IDH1KD tx 18µM*, SW480 rerep inconclusive, MCF10A rerep inconclusive, KB-V1 MDR tox inconclusive and KB-3-1 tox inactive.
For COc1ccc(/C=N/Nc2ncnc3scc(-c4ccccc4)c23)cc1OC the results were HT1080NT lethal inconclusive, HT1080 IDH1KD tx inconclusive, SW480 rerep inconclusive, MCF10A rerep inconclusive, KB-V1 MDR tox inactive and KB-3-1 tox inconclusive.
CC1CCN(C(=O)CN(C)S(=O)(=O)c2cccc3nsnc23)CC1 was read as HT1080NT lethal -2%, HT1080 IDH1KD tx 2%, SW480 rerep -3%, MCF10A rerep 1%, KB-V1 MDR tox 23µM* and KB-3-1 tox inactive.
`CNC(=O)NC(=O)C(NC1CCCc2ccccc21)c1ccccc1` (stereo not given) gave HT1080NT lethal -10%, HT1080 IDH1KD tx -7%, SW480 rerep inconclusive, MCF10A rerep inconclusive, KB-V1 MDR tox inactive and KB-3-1 tox inactive.
COc1ccc(CN2CCc3ccccc3C2)c(OC)c1 was read as HT1080NT lethal 4%, HT1080 IDH1KD tx 6%, SW480 rerep 12%, MCF10A rerep -6%, KB-V1 MDR tox inactive and KB-3-1 tox inactive.
O=C(CN1C2CCCC1CC(NC(=O)c1ccccc1)C2)Nc1nccs1 (stereo not given) was read as HT1080NT lethal 11%, HT1080 IDH1KD tx 0%, SW480 rerep -2%, MCF10A rerep 1%, KB-V1 MDR tox 2.3µM* and KB-3-1 tox inactive.
Nc1c(-c2ccccc2)cnc2c(-c3ccccc3)cnn12 was read as HT1080NT lethal 9%, HT1080 IDH1KD tx 0%, SW480 rerep 6%, MCF10A rerep 3%, KB-V1 MDR tox inactive and KB-3-1 tox inactive.
For O=Cc1cn[nH]c1-c1ccccc1 the results were HT1080NT lethal 6%, HT1080 IDH1KD tx 4%, SW480 rerep -3%, MCF10A rerep 0%, KB-V1 MDR tox inactive and KB-3-1 tox inactive.
`COc1ccccc1-c1ncn(Cc2cccc(-c3ccccc3)c2)c1-c1cc(C)cc(C)c1` gave HT1080NT lethal inconclusive, HT1080 IDH1KD tx inconclusive, KB-V1 MDR tox 16µM* and KB-3-1 tox inconclusive.
For Fc1ccc(CN2CCN3CCCC3C2C2CCCCC2)cc1F (stereo not given) the results were HT1080NT lethal -28%, HT1080 IDH1KD tx inconclusive, SW480 rerep inconclusive, MCF10A rerep 21µM*, KB-V1 MDR tox inactive and KB-3-1 tox inactive.
Screening CC(NCC(O)c1ccc([N+](=O)[O-])cc1)C12CC3CC(CC(C3)C1)C2 (stereo not given) returned HT1080NT lethal 18µM*, HT1080 IDH1KD tx 23µM*, SW480 rerep 2%, MCF10A rerep 17%, KB-V1 MDR tox inactive and KB-3-1 tox inactive.
For Cc1occc1-c1nnc(SCCCC(=O)c2ccc(F)cc2)n1C the results were HT1080NT lethal -4%, HT1080 IDH1KD tx -1%, SW480 rerep 3%, MCF10A rerep 2%, KB-V1 MDR tox inconclusive and KB-3-1 tox inactive.
Cc1cc(C)c2[nH]c(=O)c(CN(Cc3ccco3)C(=S)NCC3CCCO3)cc2c1 (stereo not given) was read as HT1080NT lethal -17%, HT1080 IDH1KD tx -5%, SW480 rerep 1%, MCF10A rerep -1%, KB-V1 MDR tox inactive and KB-3-1 tox inactive.
Screening COc1ccc(OC)c(S(=O)(=O)N2CCCC(C(=O)NCc3ccco3)C2)c1 (stereo not given) returned HT1080NT lethal 3%, HT1080 IDH1KD tx 13%, SW480 rerep -5%, MCF10A rerep 1%, KB-V1 MDR tox inactive and KB-3-1 tox inactive.
For COc1ccc(N=C2C(=S)N(c3ccc(OC)cc3)C(=NS(=O)(=O)c3ccccc3)N2c2ccccc2)cc1 the results were HT1080NT lethal -3%, HT1080 IDH1KD tx 11%, SW480 rerep -1%, MCF10A rerep 13%, KB-V1 MDR tox inconclusive and KB-3-1 tox inactive.
For CC1CCN(C(=O)CCNS(=O)(=O)c2ccccc2)CC1 the results were HT1080NT lethal 15%, HT1080 IDH1KD tx 4%, SW480 rerep -15%, MCF10A rerep 6%, KB-V1 MDR tox inactive and KB-3-1 tox inactive.
For CC(c1ccccc1)N1CCn2c(nc3cc(NC(=O)NC4CCCCC4)ccc32)C1 (stereo not given) the results were HT1080NT lethal 16µM*, HT1080 IDH1KD tx inconclusive, SW480 rerep inconclusive, MCF10A rerep 14%, KB-V1 MDR tox inactive and KB-3-1 tox inconclusive.
c1ccc(CCn2c(C3CC3)nc3ccccc32)cc1 was read as HT1080NT lethal inconclusive, HT1080 IDH1KD tx 3%, SW480 rerep 2%, MCF10A rerep inconclusive, KB-V1 MDR tox 21µM* and KB-3-1 tox inactive.
Cc1ccccc1C(=O)Nc1ccnn1C1CCN(CCCc2ccccc2)CC1 was read as HT1080NT lethal -3%, HT1080 IDH1KD tx 1%, SW480 rerep -12%, MCF10A rerep 0%, KB-V1 MDR tox inactive and KB-3-1 tox inactive.
For CCOC(=O)N1CCN(C(=O)c2ccc3c(=O)n(-c4ccccc4F)c(=S)[nH]c3c2)CC1 the results were HT1080NT lethal -1%, HT1080 IDH1KD tx -5%, SW480 rerep -7%, MCF10A rerep 1%, KB-V1 MDR tox inactive and KB-3-1 tox inactive.
For Cn1cc([N+](=O)[O-])c(C(=O)N/N=C/c2ccncc2)n1 the results were HT1080NT lethal -1%, HT1080 IDH1KD tx -1%, SW480 rerep 3%, MCF10A rerep 4%, KB-V1 MDR tox inactive and KB-3-1 tox inactive.
For CC(=O)N1CCN(S(=O)(=O)c2cccc(C(=O)OCc3cccc(F)c3)c2)CC1 the results were HT1080NT lethal -6%, HT1080 IDH1KD tx 0%, SW480 rerep -9%, MCF10A rerep -5%, KB-V1 MDR tox 18µM* and KB-3-1 tox inactive.
Screening CCc1c(C(=O)Nc2ccncc2)csc1C returned HT1080NT lethal -13%, HT1080 IDH1KD tx -28%, SW480 rerep -11%, MCF10A rerep 1%, KB-V1 MDR tox 16µM* and KB-3-1 tox inactive.
For O=C(CCS(=O)(=O)c1cccs1)Nc1ccc(C(=O)NCc2ccccc2)cc1 the results were HT1080NT lethal -1%, HT1080 IDH1KD tx -1%, SW480 rerep 2%, MCF10A rerep -6%, KB-V1 MDR tox inactive and KB-3-1 tox inactive.
CS(=O)(=O)N(Cc1ccc(Cl)cc1)c1ccc(C(=O)Nc2cccnc2)cc1 was read as HT1080NT lethal -10%, HT1080 IDH1KD tx inconclusive, SW480 rerep -1%, MCF10A rerep 16%, KB-V1 MDR tox 21µM* and KB-3-1 tox inconclusive.
